From PubChem BioAssay
ZTA DNA inh = blocks Epstein-Barr virus ZTA, an EBNA-1 counter-screen; P03206; ZTA-DNA binding, fluorescence polarization; inhibition, % at 11 µM; hit rate 0.15% among 320,000; AID 2234; in the data active = inhibition above about 33%
PAFAH2 inh = PAFAH2 enzyme inhibitors, primary screen, biochemical, fluorescence polarization, human. Platelet-activating factor acetylhydrolase 2, cytoplasmic (Homo sapiens), Q99487. recombinant PAFAH2, FP-rhodamine activity probe. inhibition, % at 3.39 µM. hit rate 0.99% among 340,000;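 active = inhibition above the mean over all tested compounds plus 3 SD, cut at about 30% in these data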;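 note: inhibitors block probe labeling of enzyme so polarization drops; 0% = enzyme with DMSO and 100% = wells lacking PAFAH2 protein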
PAFAH1B3 inh = PAFAH1B3 enzyme inhibitors, primary screen, biochemical, fluorescence polarization, human; Platelet-activating factor acetylhydrolase IB subunit alpha1 (Homo sapiens), Q15102; recombinant PAFAH1B3, FP-rhodamine probe; inhibition, % at 3.39 µM; hit rate 0.28% among 340,000;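 active = inhibition above the screen-wide average of all tested compounds plus 3 SD, cut at about 25% in these data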;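 note: 0% = enzyme with DMSO only and 100% = wells lacking PAFAH1B3 protein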
Target sequence (Q15102 whole entry, looked up): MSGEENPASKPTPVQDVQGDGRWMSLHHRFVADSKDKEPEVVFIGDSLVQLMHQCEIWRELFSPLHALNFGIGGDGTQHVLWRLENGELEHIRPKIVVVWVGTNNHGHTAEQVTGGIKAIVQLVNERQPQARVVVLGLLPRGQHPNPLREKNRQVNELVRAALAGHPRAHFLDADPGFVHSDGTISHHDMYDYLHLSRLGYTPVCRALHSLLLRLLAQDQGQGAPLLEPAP
pPAFAH FP inh = pPAFAH enzyme inhibitors, primary screen, biochemical, fluorescence polarization, human; Platelet-activating factor acetylhydrolase (Homo sapiens), Q13093; recombinant pPAFAH, FP-rhodamine probe fluorescence polarization; hit rate 1.5% among 330,000; inhibition, % at 3.39 µM;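 active = inhibition above the mean inhibition across the screen plus 3 SD, cut at about 25% in these data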;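 note: inhibitors block binding of the rhodamine activity-based probe so polarization drops; 0% = enzyme with DMSO and 100% = wells lacking pPAFAH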
Target sequence (Q13093 whole entry, looked up): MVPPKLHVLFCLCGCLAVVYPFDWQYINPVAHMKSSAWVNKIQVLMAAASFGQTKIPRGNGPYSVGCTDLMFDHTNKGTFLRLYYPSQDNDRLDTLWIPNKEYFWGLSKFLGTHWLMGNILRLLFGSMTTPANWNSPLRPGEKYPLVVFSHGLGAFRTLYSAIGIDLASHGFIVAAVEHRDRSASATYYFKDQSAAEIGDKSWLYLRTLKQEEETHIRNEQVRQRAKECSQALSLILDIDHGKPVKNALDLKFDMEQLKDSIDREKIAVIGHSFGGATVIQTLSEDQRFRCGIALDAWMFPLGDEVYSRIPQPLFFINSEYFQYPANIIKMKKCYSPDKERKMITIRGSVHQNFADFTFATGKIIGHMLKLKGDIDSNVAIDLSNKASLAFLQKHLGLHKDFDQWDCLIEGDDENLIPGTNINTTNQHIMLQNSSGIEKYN
EBNA-1 inh = EBNA-1 DNA-binding inhibitors, primary screen, biochemical, fluorescence polarization; inhibition, % at 14.8 µM; hit rate 0.34% among 300,000; AID 1950, 2009; in the data active = inhibition above about 28%
PAFAH1B2 FP inh = PAFAH1B2 enzyme inhibitors, primary screen, biochemical, fluorescence polarization, human | inhibition, % at 3.39 µM | Platelet-activating factor acetylhydrolase IB subunit alpha2 (Homo sapiens), P68402 | hit rate 1.2% among 340,000 | recombinant PAFAH1B2, FP-rhodamine activity probe | AID 492953, 2010;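 active = inhibition above the mean of all tested compounds plus 3 SD, cut at about 24% in these data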;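 note: 0% = enzyme with DMSO and 100% = wells lacking PAFAH1B2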
* = called active by the depositor; x = not tested or not shown. A selection: hits, their analogues and other compounds. The true share with any hit is near 2.9%.

SMILES	ZTA DNA inh	PAFAH2 inh	PAFAH1B3 inh	pPAFAH FP inh	EBNA-1 inh	PAFAH1B2 FP inh
COc1ccc(-c2cc(C)no2)cc1S(=O)(=O)Nc1cccc(C)c1	-3.6	-0.2	5.6	30.1*	-22.4	-1.2
COc1ccc(NC(=O)C(C)N=C2NS(=O)(=O)c3ccccc32)cc1S(N)(=O)=O (configuration not stated)	-6.1	6.7	7.4	0.1	x	1.1
COc1ccccc1/C=C/C=N/NC(=O)c1cc(-c2ccco2)[nH]n1	-19.6	x	x	29.5*	-6.0	x
Cc1ccc(SCC(=O)NCC2CCCO2)cc1 (configuration not stated)	-7.5	0.3	-1.2	0.8	1.2	24.6*
Cc1ccc(NS(=O)(=O)c2ccc(CCC(=O)NCCO)cc2)cc1	-5.2	4.1	1.4	24.9*	10.6	1.3
O=[N+]([O-])c1ccc(OS(=O)(=O)Cc2ccccc2)cc1	-9.3	8.1	-0.9	0.0	-7.7	0.5
CN(C)S(=O)(=O)c1ccc(N2CCCC2)c(C(=O)N2CCC(C(N)=O)CC2)c1	1.6	1.9	9.7	4.8	-9.1	-1.9
O=C(Oc1c(-c2ccccc2)c(=O)n2c3c(cccc13)CC2)c1ccccc1	1.0	x	x	26.3*	-4.4	x
O=C(CSCCO)Nc1cccc(C(F)(F)F)c1	8.5	2.0	6.6	10.4	7.6	-0.9
C/C(=N\OC(=O)c1ccc(OC(C)C)cc1)c1ccc(C)c(C)c1	11.4	23.4	3.7	27.6*	7.4	-0.3
O=C1Cc2ccccc2C(=O)N1OCc1ccc(Cl)cc1	9.3	7.5	7.7	4.7	9.7	25.3*
Cc1ccc(S(=O)(=O)N2CCN(c3nc(C(C)C)c4c(c3C#N)CC(C)(C)OC4)CC2)cc1	69.9*	0.5	1.5	2.6	88.3*	5.7
CN(C)CC(=O)Nc1ccc(Oc2ccc(Cl)cc2)cc1	13.1	5.9	7.3	25.5*	-6.1	3.9
O=C(CN1C(=O)NC(CCc2ccccc2)C1=O)Nc1ccc(F)c(F)c1F (configuration not stated)	x	10.3	7.4	2.3	x	-2.9
O=C1CCCN1CC(=O)N1CCCC(N2CCN(c3cccc(Cl)c3)CC2)C1 (configuration not stated)	2.5	-3.0	-3.2	-3.4	5.7	3.0
CN(C)S(=O)(=O)c1ccc(C(=O)NCC(C)(C)CN=C2NS(=O)(=O)c3ccccc32)cc1	11.8	1.4	9.2	1.6	-6.4	4.0
COc1ccc(C(=O)NCCS(=O)(=O)N2CCN(Cc3ccccc3)CC2)cc1	3.5	-1.4	-1.6	-0.3	1.8	1.9
COc1cc(NC(=O)CSc2ncnc3scc(-c4ccccc4)c23)c(C(=O)O)cc1OC	1.0	29.1	9.0	30.9*	-0.4	4.8
Cc1cccc(C)c1NC(=O)CN(C)C(=O)c1ccc(NS(=O)(=O)c2ccc3[nH]c(=O)[nH]c3c2)cc1	-5.0	2.1	11.2	2.8	9.3	3.7
Cc1nnc2n(c1=O)C(CS(=O)(=O)c1ccc3ccccc3c1)CS2 (configuration not stated)	22.2	-13.7	5.6	5.0	4.8	0.9
Cc1ccc(SCCC(=O)NCC2CCCO2)cc1 (configuration not stated)	-13.4	-1.0	6.2	4.3	-10.2	15.2
CC(C)(CNC(=O)c1cccc(NS(=O)(=O)c2ccc(Br)cc2)c1)N1CCOCC1	-7.2	1.8	6.4	7.3	3.2	27.2*
CC(=O)OCC1=C(C(=O)O)N2C(=O)C(NC(=O)c3ccc(COc4cccc(Cl)c4Cl)o3)C2SC1 (configuration not stated)	4.7	12.0	8.3	30.4*	0.6	9.5
O=C(OCc1c(Cl)cccc1Cl)c1cnccn1	3.1	2.4	2.0	2.9	2.9	6.7
O=C(COC(=O)CCc1ccccc1)Nc1ccccc1OC(F)F	11.5	16.2	-1.0	12.8	10.2	17.1
SMILES	ZTA DNA inh	PAFAH2 inh	PAFAH1B3 inh	pPAFAH FP inh	EBNA-1 inh	PAFAH1B2 FP inh
CC(=O)Nc1ccc(S(=O)(=O)N(C)CC(=O)OCC(=O)NC(C)C23CC4CC(CC(C4)C2)C3)cc1 (configuration not stated)	3.2	6.8	8.2	-3.0	4.8	24.7*
CC1CCC(C(C)C)C(OC(=O)CSc2nc(N)cc(=O)[nH]2)C1 (configuration not stated)	-3.5	-5.7	2.6	1.9	-9.4	23.1
Cc1ccc(C)c(S(=O)(=O)NC(C)CCc2ccccc2)c1 (configuration not stated)	-4.0	8.6	3.4	-5.0	-20.0	28.9*
CCOC(=O)c1cc(/C(C)=N/OC(=O)c2ccc(Cl)cc2)on1	1.4	x	x	4.5	13.6	x
COc1ccccc1NC(=O)c1cc2ccccc2o/c1=N\O	13.7	-2.9	6.5	0.0	42.1*	2.7
COc1cccc(=O)c2c(C)n(-c3cc(C)cc(C)c3)c(C)c12	4.1	58.8*	-0.4	23.5	0.1	7.2
COc1ccc(CCNc2ncnc3c2[nH]c2cc(OC)c(OC)cc23)cc1OC	13.7	11.7	15.2	27.8*	-5.1	12.5
Cc1ccc(S(=O)(=O)N2CCOCC2)cc1C(=O)OCCOc1cccc(Cl)c1	-3.4	-0.4	-0.1	19.4	-2.9	5.8
CC(C)(C)c1ccc(C(=O)NCC(=O)N/N=C/c2cccnc2)cc1	12.6	-3.4	-0.4	2.8	10.8	6.5
CC1=C(C(=O)OCc2ccccc2)C(c2ccc(C(C)(C)C)cc2)NC(=O)N1CCCCCC(=O)O (configuration not stated)	4.7	11.6	4.0	25.1*	-2.0	2.4
C/C(=N\OC(=O)c1ccc(F)cc1)c1ccc(F)c(F)c1	13.1	37.3*	-5.5	3.2	1.7	22.2
Cc1nc2cc(NC(=O)N3CCN(c4ccccn4)CC3)ccc2o1	0.7	-3.2	6.1	-1.6	-4.9	-3.6
COc1ccc(CCN2CC(C(=O)NCCc3ccccc3C)CCC2=O)cc1 (configuration not stated)	8.2	1.0	3.9	2.6	-6.5	-0.3
COc1ccc(S(=O)(=O)N2CCc3ccccc32)cc1C(=O)NCCc1ccccn1	14.9	2.7	-4.0	3.1	3.6	5.0
CC1CCN(S(=O)(=O)c2cccc(C(=O)N(C)C3CCS(=O)(=O)C3)c2)CC1 (configuration not stated)	7.3	-5.1	7.2	1.8	-1.3	32.7*
NC(=O)CC(NC(=O)c1ccccc1)c1ccc(NCCc2ccc(Cl)cc2)c([N+](=O)[O-])c1 (configuration not stated)	-21.3	2.4	-0.6	6.5	10.7	7.7
COc1cc(/C=N/NC(=O)[C@H](Cc2c[nH]c3ccccc23)NC(=O)OCC(C)C)cc([N+](=O)[O-])c1O	15.3	11.7	5.8	29.5*	-2.5	24.4*
C=CCCC(=O)Nc1nc(C)c(-c2csc(Nc3cccc(OC)c3)n2)s1	3.0	6.5	14.6	11.0	4.5	3.2
